# The campaign covered roughly 69,000 compounds. About 1,000 (1.4%) showed an effect of 50% or more. For the sample, strong results were picked, then their nearest neighbours and some compounds at random.
# Tested on: Leishmania donovani
# Assay: Leishmania intramacrophage assay
# Assay type: functional, organism-based
# Design: scale not given: in the data most compounds retested in dose-response had high values
structure (smiles),measurement,setting,value
Cc1cc(N2CCC(NC(C)Cc3ccsc3)CC2)nc(N)n1 (stereo not given),Percent Effect,"30.3 µM, […]",71.35%
O=C(O)C(F)(F)F.O=C(O)C(F)(F)F.c1cncc(OC[C@@]23CCO[C@@H]2CCN(Cc2cccs2)C3)c1,Percent Effect,"30.3 µM, […]",13.49%
Cc1cc(CC(C)NC2CCSCC2)[nH]n1 (stereo not given),Percent Effect,"30.3 µM, […]",3.441%
COCCN1C[C@@H]2CN(Cc3cccc(C)n3)C[C@@H]2C1=O.O=C(O)C(F)(F)F,Percent Effect,"30 µM, 30.03 µM",25.64%
COc1cccc(Cn2cc(C3=CCN(CCO)CC3)cn2)c1,Percent Effect,"30.3 µM, […]",22.79%
Cc1ccc(CN2CCO[C@H]3[C@@H](OCc4cccnc4)CC[C@@H]32)o1.O=C(O)C(F)(F)F.O=C(O)C(F)(F)F,Percent Effect,"30.3 µM, […]",19.54%
Cc1cc(N2CCC(NC(C)Cc3ccsc3)CC2)nc(C)n1 (stereo not given),Percent Effect,"30.3 µM, […]",70.01%
CCS(=O)(=O)NC[C@]12COC[C@H]1CN(Cc1cccnc1OC)C2.O=C(O)C(F)(F)F.O=C(O)C(F)(F)F,Percent Effect,"30.3 µM, […]",-3.146%
OCCN1CCC(F)(F)C2(CCN(c3cccnc3)C2)C1 (stereo not given),Percent Effect,"30.3 µM, […]",51.95%
CCOC(=O)N1CCC(NC(C)Cc2cc(C)n[nH]2)CC1 (stereo not given),Percent Effect,"30.3 µM, […]",11.64%
CC(C)N(C)Cc1cncc2c1CCN(Cc1cccs1)C2.Cl.Cl.Cl,Percent Effect,"30.3 µM, […]",7.349%
Cc1ccc(N2CCC3(CN(CCO)CCC3(F)F)C2)nn1.O=C(O)C(F)(F)F (stereo not given),Percent Effect,"30.3 µM, […]",39.18%
COc1ccc(-n2nnnc2C2(NCc3ccco3)CCCCC2)cc1,Percent Effect,"30.3 µM, […]",-17.59%
FC1(F)CCNCC12CCN(c1cccnc1)C2.O=C(O)C(F)(F)F.O=C(O)C(F)(F)F (stereo not given),Percent Effect,"30.3 µM, […]",9.392%
O=C(O)C(F)(F)F.O=C1Nc2ccccc2C12CCN(Cc1nccs1)CC2,Percent Effect,"30.3 µM, […]",18.81%
Cc1cccc(C)c1NC(=O)CNC(C)Cc1ccsc1 (stereo not given),Percent Effect,"30.3 µM, […]",11.71%
CC(C)CN1CCC2(COCc3cnc(-c4ccccc4)nc32)C1.O=C(O)C(F)(F)F (stereo not given),Percent Effect,"30.3 µM, […]",36%
Cl.Cl.O=c1[nH]c2ncccc2n1C1CCNCC1,Percent Effect,"30.3 µM, […]",13.74%
COc1ccccc1CCN(C)Cc1nc(N)nc(N(C)C)n1,Percent Effect,"30.3 µM, […]",17.72%
Cc1ccc(CN2C[C@@H]3[C@@H](C2)OCC(=O)N3Cc2ccncc2)s1.O=C(O)C(F)(F)F.O=C(O)C(F)(F)F,Percent Effect,"30.3 µM, […]",15.08%
O=C(O)C(F)(F)F.O=C(O)C(F)(F)F.O=C1[C@H]2CN(Cc3ccncc3)C[C@H]2CN1c1ccsc1,Percent Effect,"30.3 µM, […]",21.46%
Cn1ncc2c(N3CCCN4CCC[C@H]4C3)nc(C(C)(C)C)nc21,Percent Effect,"30.3 µM, […]",-35.36%
CCCc1nc(N2CCCC3(CCNC3)C2)c2cnn(C)c2n1 (stereo not given),Percent Effect,"30.3 µM, […]",-7.107%
Cn1ncc2c(N3CCCC4(CCNC4)C3)nc(C(C)(C)C)nc21 (stereo not given),Percent Effect,"30.3 µM, […]",88.19%
O=C(N1CCCO1)[C@@]12CCO[C@@H]1CCN(Cc1cccnc1)C2.O=C(O)C(F)(F)F.O=C(O)C(F)(F)F,Percent Effect,"30.3 µM, […]",13.9%
CCO[C@H]1CN(CC2CC2)[C@@H]2CCCO[C@H]12.O=C(O)C(F)(F)F,Percent Effect,"30.3 µM, […]",13.63%
Cc1ncsc1CN1C[C@@H]2CCCO[C@@H]2[C@H](Nc2ccccn2)C1.O=C(O)C(F)(F)F.O=C(O)C(F)(F)F,Percent Effect,"30.3 µM, […]",-3.269%
COc1cc2nc(NCc3ccc(C)nc3)nc(N)c2cc1OC,Percent Effect,"30.3 µM, […]",62.6%
COc1cc(CNCC(O)c2ccccc2F)cc2c1OCO2 (stereo not given),Percent Effect,30 µM,34.29%
Cc1nc(CN2C[C@@H]3CN(C(=O)c4ccncc4)C[C@@H]3C2)cs1,Percent Effect,"30.3 µM, […]",-18.13%
Cc1ccc(C(=O)N2C[C@H]3CNC[C@H]3C2)cn1,Percent Effect,"30.3 µM, […]",-11.07%
Cc1ccc(C(=O)N2C[C@H]3CN(Cc4csc(C)n4)C[C@H]3C2)cn1,Percent Effect,"30.3 µM, […]",58.41%
O=C(NC[C@]12COC[C@H]1CN(Cc1cccnc1)C2)c1ccno1.O=C(O)C(F)(F)F.O=C(O)C(F)(F)F,Percent Effect,"30 µM, 30.03 µM",19.24%
Cc1ccccc1-n1nc(C)c(CN(C)C(C)Cc2ccccn2)c1C.O=C(O)CC(O)(CC(=O)O)C(=O)O (stereo not given),Percent Effect,"30.3 µM, […]",17.55%
CC(C)(O)c1cn(C[C@H]2C[C@@H]3CCN2C[C@@H]3C(=O)N2CCOCC2)nn1,Percent Effect,"30.3 µM, […]",75.59%
COCc1cn(C[C@H]2C[C@@H]3CCN2C[C@@H]3C(=O)N2CCOCC2)nn1,Percent Effect,"30.3 µM, […]",-19.8%
CC(C)(C)c1cn(C[C@H]2CC3CCN2C[C@@H]3C(=O)N2CCOCC2)nn1 (stereo not given in full),Percent Effect,"30.3 µM, […]",-15.57%
CN(C)[C@@H]1CN(C(=O)Cc2cccs2)[C@@H]2CCCO[C@H]12.O=C(O)C(F)(F)F,Percent Effect,"30.3 µM, […]",-12.28%
CN(C)CCN1CCN(Cc2cccs2)Cc2cccnc21.O=C(O)C(F)(F)F.O=C(O)C(F)(F)F.O=C(O)C(F)(F)F,Percent Effect,"30.3 µM, […]",-2.293%
CN(CC1Cc2ccccc2CN1C)C(=O)Cc1cccs1 (stereo not given),Percent Effect,"30.3 µM, […]",58.51%
